Source: PubChem BioAssay (NCATS)
Several values for one entry are separate records, joined by “and”; a condition that tells them apart may be missing. Equal entries are not always repeated. Inconclusive results are not listed. Entries that show only a call come without a potency. Activity calls are given as the source filed them. The call rests on the fitted dose curve.

Legend:
[1] = Cytotoxicity counterscreen for inhibitors of SARS-CoV-2 cell entry (AID 1645845); settings: outcome: dose series up to 57.1 µM unless noted; further: nearly all actives have a fitted effect of over 50% in size
Outline: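 ATP-content luminescence (ATPLite 1step, 15 min RT) read after 48 h compound exposure of Expi293F cells stably expressing human ACE2; normalized to cells-only wells and media-only wells.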

[2] = Primary qHTS to identify inhibitors of SARS-CoV-2 cell entry (AID 1645846); settings: SARS-CoV-2 pseudovirus cell entry assay, luminescence; activity change, negative = inhibition: at 57.1 µM (top of the series) unless noted; further: nearly all actives have a fitted effect of over 45% in size
Outline: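 HEK293-ACE2 (Expi293F, stable hACE2), 1500 cells/well, o/n 37C; cpd 23 nL pin, 1 h; MLV-PP w/ SARS-CoV-2-S (Wuhan-Hu-1, Δ19 C-term); 48 h 37C; Bright-Glo luminescence; normalized vs S-PP and bald PP.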
Potency means the concentration at half of the fitted maximal effect.

| SMILES | Potency [1] | activity change, negative = inhibition [2] | Potency [2] |
| --- | --- | --- | --- |
| N#C[C@@H]1C[C@@H]2C[C@@H]2N1C(=O)[C@@H](N)C12CC3CC(CC(O)(C3)C1)C2 | inactive | -14.2% | – |
| Cn1cc(-c2c[nH]c3ncnc(N4CCOCC4)c23)cn1 | inactive | -0.441% | – |
| CN(C)c1cccc(-c2c3c(=O)n(-c4ccccc4Cl)[nH]c3cc(=O)n2C)c1 | inactive | -19.6% | – |
| CCOCOC[C@H](C[C@H](C)C(=O)NO)NC(=O)c1ccc(Oc2ccccc2)cc1 | inactive | -23.9% | – |
| C[C@@H](O)[C@@H]1NC(=O)[C@H](CCCCN)NC(=O)[C@@H](Cc2c[nH]c3ccccc23)NC(=O)[C@H](Cc2ccccc2)NC(=O)[C@@H](NC(=O)[C@H](N)Cc2ccccc2)CSSC[C@@H](C(=O)N[C@H](CO)[C@@H](C)O)NC1=O | inactive | -12.9% [at 27.1 µM] | – |
| Cn1cc(-c2ccc(F)c(C(F)(F)F)c2)nc1C1CCN(c2ncnc3[nH]ncc23)CC1 | inactive | – | inactive |
| O=C(Nc1ccccc1)Nc1ccc(-c2ccc(C(=O)[C@@H]3CCC[C@H]3C(=O)O)cc2)cc1 | inactive | -45.3% | – |
| CC1(N)CCN(c2cnc(-c3cccc(Cl)c3Cl)c(N)n2)CC1 | inactive | -2.57% [at 27.1 µM] | – |
| CC(C)(O)c1coc(S(=O)(=O)NC(=O)Nc2c3c(cc4c2CCC4)CCC3)c1 | inactive | – | inactive |
| CC(C)(CNC(=O)c1cccc(-c2noc(C(F)(F)F)n2)c1)c1coc(-c2ccccc2)n1 | inactive | -6.95% | – |
| CC(C)(C)C(=O)N1N=CC[C@H]1c1ccccc1 | inactive | -3.46% | – |
| Clc1cccc(-c2ccc(-c3nnc(CCCc4ccc5cccnc5n4)o3)cc2)c1 | inactive | – | inactive |
| CNC(=O)Cn1cc(-c2ccc3c(c2)C(F)CC32NC(=O)N(CC(=O)N(Cc3ccc(F)cc3)[C@@H](C)C(F)(F)F)C2=O)cn1 (some centres not stated) | inactive | -19.9% and -7.29% | – |
| COc1cc2nccc(Oc3ccc(NC(=O)c4cn(C(C)C)c(=O)n(-c5ccc(F)cc5)c4=O)cc3F)c2cc1OC | inactive | – | inactive |
| O=C(NOCC(O)CO)c1ccc(F)c(F)c1Nc1ccc(I)cc1F (configuration not stated) | inactive | -21.5% | – |
| O=C(/C=C/c1ccc(Cl)cc1)N1CCC2(CC1)CN(Cc1ccc(Cl)c(Cl)c1)C(=O)O2 | inactive | 0.824% | – |

| SMILES | Potency [1] | activity change, negative = inhibition [2] | Potency [2] |
| --- | --- | --- | --- |
| CCS(=O)(=O)c1ccc2oc(-c3ccc4ccccc4c3)nc2c1 | inactive | – | inactive |
| CCCCNc1ncc2c(-c3ccc(F)cc3)nn(CC3CCC(N)CC3)c2n1 (configuration not stated) | inactive | – | 10 µM (active) |
| O=C(Nc1ccc(-c2ccnc(Nc3ccc(N4CCOCC4)cc3)n2)cc1)C1CCCN1 (configuration not stated) | inactive | -3.33% | – |
| O=C(O)CCNc1cc(N2CCc3ccccc3CC2)nc(-c2cccnc2)n1 | inactive | – | inactive |
| O=C1OC(COc2ccccc2[N+](=O)[O-])CC1Cc1ccccc1 (configuration not stated) | inactive | -2.39% | – |
| Cc1c(F)cccc1NC(=O)Nc1ccc(Cl)c(S(=O)(=O)[C@H]2CCCNC2)c1O | inactive | – | inactive |
| CN(C)Cc1ccc(S(=O)(=O)n2ccc(/C=C/C(=O)NO)c2)cc1 | 31.6 µM (active) | 2% | – |
| O=C(Nc1nccs1)C(c1cc(F)ccc1O)N1Cc2ccccc2C1=O (configuration not stated) | inactive | -14.9% | – |
| COc1ccc2[nH]c(C(=O)N3CCC(CC(C)(C)O)CC3)cc2c1 | inactive | – | inactive |
| C[C@@H]1O[C@@H](O[C@@H]2\C=C/C=C\C=C/C=C\C[C@H](C)OC(=O)/C=C\[C@H]3O[C@@H]3C[C@H](O)C[C@]3(O)C[C@@H](O)[C@@H](C(=O)O)[C@H](C2)O3)[C@H](O)[C@H](N)[C@@H]1O | inactive | -17.3% | – |
| NCc1ccc(OCCCc2sc(-c3ccc4c(c3)/C(=N/Nc3nc5ccccc5s3)CCC4)nc2C(=O)O)cc1 | inactive | 1.79% | – |
| Cc1cc(-c2cc(OC(=O)c3ccccc3)ccc2Cl)cc2nnc(Nc3ccc(OCCN4CCCC4)cc3)nc12 | inactive | -21.1% [at 27.1 µM] | – |
| Cc1noc(-c2ccc(-c3ccc(C4(C(=O)O)CC4)cc3)cc2)c1NC(=O)O[C@H](C)c1ccccc1 | inactive | – | 35.5 µM (active) |
| O=C(O)CNC(=O)c1ncc(-c2cccc(Cl)c2)cc1O | inactive | – | inactive |
| Cc1c(F)cc(C(=O)NC2CC2)cc1-c1c(F)cn2c(C(C)(C)C)nnc2c1F | inactive | 3.6% | – |
